Experimental data as given in PubChem BioAssay AID1159580 (chemical genetic matrix, 2015).
The whole screen tested about 5,500 compounds, of which about 2,000 (36%) were called active. Inconclusive results (about 18%) are left out. No stated cut-off is given here; in the data, active means normalized growth mostly below about 0.91 (no sharp cut-off); inconclusive means no clear call, values can overlap the other calls; inactive means mostly above about 0.92. The list shows a part of the results.

Experiment: chemical genetic growth profiling, strain panel (AID 1159580);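 further: tested at 20 µM; growth read once vehicle control cultures reached saturation at 30 °C; 1 = growth at the plate median or of vehicle wells; lower values mean less growth of the strain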
Conditions: S. cerevisiae deletion strains, growth OD

Measured: normalized growth

COc1ccc(/C=C/C(=O)Nc2ccccc2C(=O)O)cc1OC
inactive: locus YAL013W, strain DEP1, hits give low values 1.03 | locus YAL040C, strain CLN3, hits give low values 0.97 | locus YCL061C, strain MRC1 (second series), hits give low values 0.99 | locus YDR150W, strain NUM1, hits give low values 0.994 | locus YDR363W, strain ESC2, hits give low values 1.01 | locus YER002W, strain NOP16, hits give low values 0.985 | locus YMR263W, strain SAP30, hits give low values 0.996 | locus YMR307W, strain GAS1, hits give low values 1.01 | locus YNL175C, strain NOP13, hits give low values 0.979 | locus YNL197C, strain WHI3, hits give low values 0.964 | locus YNL224C, strain SQS1, hits give low values 0.999 | locus YNL322C, strain KRE1, hits give low values 1.02 | locus YOR083W, strain WHI5 (second series), hits give low values 0.964 | locus YPL055C, strain LGE1, hits give low values 1.05 | locus YPL241C, strain CIN2, hits give low values 0.991
